Compounds without any hit were thinned out: in the full panel of roughly 79,000, 15% have a hit. A number with no mark means an inactive call. Activity calls are given as the source filed them. No stated cut-off is given here; in the data, active means growth inhibition above about 70%; inactive means the rest.
Assay: NCI Yeast Anticancer Drug Screen. Data for the mgt1 strain (AID 153)
Conditions: S. cerevisiae mgt1 mutant growth inhibition, stronger effect = higher value
Protocol: Growth inhibition of yeast strains with defined genetic alterations is measured as a screen for potential anti-cancer activity. Selected strains with alterations in DNA damage repair or cell cycle control were exposed to compounds and growth inhibition was measured relative to vehicle treated controls. The strain used in this assay is mgt1

Structure (SMILES)	growth inhibition (at 1.2 µM) [%]	growth inhibition (at 3.7 µM) [%]	growth inhibition (at 11.0 µM) [%]	growth inhibition (at 33.0 µM)	growth inhibition (at 100.0 µM)
Cc1c2ccncc2c(C)c2c1oc1ccccc12	-1	6	10	61%	98% (active)
O=C(Cc1ccccc1)c1ccc(O)cc1	-45	-56	-38	51%	82% (active)
[O-]c1c2cc(-[n+]3c(-c4ccccc4)cc(-c4ccccc4)cc3-c3ccccc3)cc1COCCOCCOCCOCCOC2	-7	-2	-13	10%	82% (active)
OC1C#CCSCC#C/C=C\1 (stereo not given)	9	2	14	43%	95% (active)
CCOC(=O)/C=C1\CCCn2c1ncc(C(=O)OCC)c2=O	3	2	6	-2%	26%
COC1=C(N=[N+]=[N-])C(=O)c2ncccc2C1=O	10	7	31	81% (active)	94% (active)
O=S(=O)(O)c1ccc2c(N=Nc3c(O)ccc4ccccc34)cccc2c1	0	0	12	37%	66%
COc1ccc2c(Cc3c4ccccc4cc4ccccc34)cncc2c1O	3	6	11	42%	93% (active)
